From PubChem BioAssay
An excerpt weighted towards active compounds, which were near 12% of everything screened.
PostGolgi ctrl = inhibits growth of the yeast control strain; efflux-deficient yeast background strain, growth absorbance A615, 16 h; inhibition, % at 10 µM; hit rate 5% among 98,000
PLAP act = human PLAP activation. P05187. purified PLAP enzyme, luminescent substrate read-out; stronger effect = higher value. activation fold at 20 µM. hit rate 1.2% among 96,000; in the data active means activation fold above about 2
DAT uptake mod = changed human dopamine transporter uptake under cocaine IC80. hit rate 1.3% among 110,000. LLC-PK1 hDAT cells, [14C]-dopamine uptake with cocaine IC80; actives deviate in either direction. B-score at 10 µM;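 active means Z score or B-score, a plate-position-corrected score, falls beyond the plate's 99.7% confidence bounds, in either direction; inactive means both scores lie inside the 99.7% bounds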;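 further: scored against the spread of the other compound wells on the same plate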
PostGolgi yeast = growth inhibition of a yeast mutant, post-Golgi transport screen. post-Golgi transport phenotypic cell assay. inhibition, % at 10 µM. hit rate 0.9% among 98,000. AID 739;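 further: yeast cells grown in 1536-well plates; yeast grown about 18 h at 30C before absorbance read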
D1 mod = D1 dopamine receptor (human) allosteric modulation | B-score at 10 µM | hit rate 5.9% among 58,000 | HEK293 D1, CRE-luciferase, dopamine EC30 potentiation; actives deviate in either direction | AID 641 | P21728;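 active means luminescence count or its row- and column-corrected plate score outside the 99.7% band of the plate's sample wells, on either side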
Cav32 inh = human Cav3.2 channel inhibition, primary screen | O95180 | Cav3.2-expressing cells, Fluo-4 calcium fluorescence FDSS; stronger effect = lower value | B-score at 10 µM | hit rate 4% among 100,000 | AID 449739;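 active means single-dose well whose peak fluorescence ratio is a statistical outlier from its plate by either plate-standardised score or position-corrected B-score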
* marks the source's active call; other numbers are inactive results; x = no result given. Unless noted, no stated cut-off is given here; in the data, active means inhibition above about 30%; inactive means the rest.

SMILES	PostGolgi ctrl	PLAP act	DAT uptake mod	PostGolgi yeast	D1 mod	Cav32 inh
COc1ccc(NC(=O)C(=O)N2N=C(C(C)C)CC2(O)C(F)(F)F)cc1 (stereo not drawn)	-6.8	1.1	-0.195	-4.9	x	0.0658
Cc1ccc(CONC(=O)/N=C/N(C)C)cc1	14.9	0.9	-0.948	1.0	x	0.681
CCOc1ccc2[nH]c(=O)c(CN(Cc3nnnn3Cc3ccco3)C3CCCCC3)cc2c1	-3.0	1.6	-0.247	-7.7	x	-0.0478
Cc1cccc(NC(=O)CSc2nnc(CSc3nc(C)cc(C)n3)n2Cc2ccco2)c1	7.4	1.5	2.78*	3.7	1.81	-3.06
CC(C)(C)n1nnnc1C(c1cccc(C#N)c1)N1CCCc2ccccc21 (stereo not drawn)	28.3	1.6	0.269	9.1	-0.13	-1.92
COC(=O)c1ccccc1NC(=O)C1CCCN(S(=O)(=O)c2ccc(F)cc2)C1 (stereo not drawn)	8.7	1.6	0.653	0.0	-0.0118	-2.26
O=C(CSC1CC(=O)N(CCc2ccccc2)C1=O)Nc1ccc(Br)cc1 (stereo not drawn)	6.1	1	0.206	-0.6	x	-4.81*
Cc1cc(Nc2ccccc2)n(-c2ccccc2)n1	25.1	1	0.786	-8.5	3.67	-8.36*
Cc1ccccc1N=C(NOCc1ccc(Cl)cc1Cl)c1nonc1N	35.5*	0.3	0.502	-4.7	x	-2.43
CC(=O)c1cccc(NC(=O)C2CCN(S(=O)(=O)c3ccccc3)CC2)c1	33.5*	0.8	0.855	-4.3	x	0.886
C(=N\n1cnnc1)/c1ccc(OCc2ccccc2)cc1	3.6	0.8	0.786	0.6	-0.422	0.832
CCn1c(SCC(=O)Nc2nnc(C)s2)nc2c(c1=O)SC(C)C2 (stereo not drawn)	38.7*	1.1	-0.299	-7.4	2.13	-0.00997
CCOc1ccc(NS(=O)(=O)c2cc(OC)ccc2OC)cc1	11.8	0.8	0.424	-7.5	x	-0.277
CC(C)(C)c1ccc(S(=O)(=O)NCCOCC(F)(F)C(F)F)cc1	16.3	0.7	-1.2	1.1	-0.224	-3.77*
COc1ccc(CCN(C(=O)c2cccc(F)c2)C2CC(=O)N(c3ccc(OC)cc3)C2=O)cc1 (stereo not drawn)	2.8	1.5	-0.0556	1.0	x	-0.589
CCC1SC(=NC(=O)c2ccc(Cl)c(Cl)c2)NC1=O (stereo not drawn)	35.3*	1.1	-0.524	-3.5	-1.43	-0.164
COc1ccc(-n2nnnc2SCC(=O)NCc2ccco2)cc1OC	14.6	1.2	-0.778	-5.8	0.247	0.866
CC1CC(N(C(=O)C2CC2)c2ccccc2)c2ccccc2N1C(=O)C1CC1 (stereo not drawn)	-2.9	1.3	0.715	-3.2	-1.15	-1.61
O=C(CCn1c(=O)[nH]c2ccsc2c1=O)N(CCc1ccccc1)Cc1ccccc1	13.7	1.7	0.553	6.0	x	-4.35*
CCC(=S)/C=C1\Sc2ccc3ccccc3c2N1CCCS(=O)(=O)O	3.2	1.3	0.275	-5.5	x	0.537
c1ccc2cc(OCc3nc4ccccc4[nH]3)ccc2c1	x	x	-1.56	x	x	-5.9*
CCc1c(C)nc2[nH]nc(-c3ccccc3)n2c1=O	-2.9	1.2	-0.259	0.9	-0.00575	0.775
O=c1c2ccccc2nc(N2CCN(c3ccccc3)CC2)n1Cc1ccccc1	28.9	1.3	0.103	-3.3	-0.199	-5.38*
O=C(CSc1ncc(-c2ccc(F)cc2)n1Cc1ccco1)Nc1ccc2c(c1)OCO2	30.9*	0.8	0.00328	18.6	-1.14	-4.75*
COC(=O)C1=C(C)N(CCCC(=O)O)C(=O)NC1c1ccc(C#N)cc1 (stereo not drawn)	x	x	-1.04	x	x	1.05
SMILES	PostGolgi ctrl	PLAP act	DAT uptake mod	PostGolgi yeast	D1 mod	Cav32 inh
CCOC(=O)Cc1csc(SCC(=O)Nc2cc(Cl)ccc2Oc2ccccc2)n1	11.1	0.8	-0.702	4.0	x	-5.64*
CCc1cccc(CC)c1NC(=O)CN1CC(C)SC1=NC1CCCCC1 (stereo not drawn)	26.7	1.3	0.122	-2.9	x	-5.27*
O=C(Nc1cccc(Cl)c1N1CCCC1)c1cccc(-c2cc3ccccc3oc2=O)c1	3.0	1	0.0477	0.5	x	0.535
CCCCOP(=O)(OCCCC)C1(NS(=O)(=O)c2ccccc2)C=CC(=O)c2ccccc21 (stereo not drawn)	16.1	1.3	-0.769	-4.3	x	-2.72
COc1ccc(OC)c(Nc2nc(-c3sc(C)nc3C)cs2)c1	48.0*	2.1*	x	0.0	0.563	-0.675
CCOc1ccc(N(CC(=O)NC2CCCC2)C(=O)CCC(=O)Nc2ccccn2)cc1	6.2	1.5	0.388	8.8	-0.0418	-1.8
NC(=O)C1CCCN(CCc2ccccc2)C1 (stereo not drawn)	-4.5	0.9	0.181	4.8	x	-0.437
CCN(CC)S(=O)(=O)c1cccc(-c2nnc(SCCOc3ccccc3C)o2)c1	1.9	0.9	-0.0718	-26.9	x	-4.73*
Cn1c(=O)c2c(nc(CN3CCN(c4ccccc4)CC3)n2Cc2c(F)cccc2Cl)n(C)c1=O	28.4	1.4	0.181	3.1	-1.27	-3.72
CCOC(=O)c1c(-c2cccc([N+](=O)[O-])c2)csc1NC(=O)CCCOc1ccccc1OC	x	x	-0.58	x	x	-4.79*
CCc1ccc(N=c2c([N+](=O)[O-])nn(-c3ccccc3)n2O)cc1	33.6*	0.7	0.899	6.9	x	-2.09
CCOC(=O)C1=C(C)NC(C)=C(C(=O)OCC)C1c1ccc(O)cc1	-12.6	1.3	1.59	6.0	-1.27	0.131
Cc1ccc(C(=O)/C=C/Nc2ccccc2C(N)=O)o1	0.6	1	-0.0232	23.7	-4.14*	0.447
O=C(CSCc1ccc(Cl)cc1)Nc1ccc2c(c1)OCO2	x	x	-0.192	x	x	-5.65*
COc1ccc(N(C(C)C(=O)N/N=C/c2ccc(OC(C)C)cc2)S(C)(=O)=O)cc1 (stereo not drawn)	7.4	1.4	0.0313	-7.5	x	-0.611
CCC1SC2=NC(C)=C(C(=O)OCCOC)C(/C=C/c3ccccc3OC)N2C1=O (stereo not drawn)	18.5	1.6	-7.6*	9.5	x	-5.77*
CCc1nc2nc(C)cc(Nc3cccc(C(F)(F)F)c3)n2n1	11.1	2.4*	0.831	7.7	0.444	1.6
Cc1cc(C(=O)Nc2c(C)n(C)n(-c3ccccc3)c2=O)c2ccccc2n1	0.7	0.9	0.39	-17.3	x	-0.245
Cc1ccc(C(=O)/C=C/Nc2cccc(O)c2)cc1	10.7	0.9	0.18	0.9	-2.78*	-1.72
OC1(c2cccc(C(F)(F)F)c2)CCN(Cc2nnnn2CCc2ccccc2)CC1	x	x	2	x	x	-5.58*
Nc1nc(SCc2nc3scc(-c4cccs4)c3c(=O)[nH]2)n[nH]1	0.1	2.5*	0.456	8.2	1	0.986
Cc1ccc(C)c(N2CCN(C(=O)c3ccccc3Br)CC2)c1	29.2	x	1.43	0.8	-0.122	-3.82
Cc1ccc(/C(C#N)=C\c2cn(C)c3ccccc23)cc1	34.0*	0.8	-0.747	-3.7	1.63	-1.48
CCn1c(=O)c2c(nc(SCC(=O)NCC3CCCO3)n2C)n(C)c1=O (stereo not drawn)	21.4	0.9	-0.677	0.6	0.669	-2.5
CC(C)=CC(=O)OCC(=O)Nc1ccc(Cl)cn1	9.2	0.9	-0.939	-4.6	x	-0.026
Fc1cccc(-c2cc3nc4c(c(NCc5ccco5)n3n2)CCCC4)c1	49.4*	1	1.1	3.1	x	-1.71
